Laboratory results published in PubChem BioAssay AID1159580 (chemical genetic matrix, 2015).
The whole screen tested about 5,500 compounds, of which about 2,000 (36%) were called active. Inconclusive results (about 18%) are left out. The list shows a part of the results. A number with no mark means an inactive call. Rule as the data show it: active = normalized growth mostly below about 0.91 (no sharp cut-off); inconclusive = no clear call, values can overlap the other calls; inactive = mostly above about 0.92.

Experiment: chemical genetic growth profiling, strain panel (AID 1159580);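 also: tested at 20 µM; growth read once vehicle control cultures reached saturation at 30 °C; 1 = growth at the plate median or of vehicle wells; lower values mean less growth of the strain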
Details: S. cerevisiae deletion strains, growth OD
[1] = locus YAR019C, strain CDC15, active compounds read low
[2] = locus YBL105C, strain PKC1, active compounds read low
[3] = locus YBR135W, strain CKS1, active compounds read low
[4] = locus YBR136W, strain MEC1, active compounds read low
[5] = locus YBR160W, strain CDC28, active compounds read low
[6] = locus YDL017W, strain CDC7, active compounds read low
[7] = locus YDL028C, strain MPS1, active compounds read low
[8] = locus YDL101C, strain DUN1, active compounds read low
[9] = locus YDL108W, strain KIN28, active compounds read low
[10] = locus YDL132W, strain cdc53, active compounds read low
[11] = locus YDL214C, strain PRR2, active compounds read low
[12] = locus YDR052C, strain DBF4, active compounds read low
[13] = locus YDR054C, strain cdc34, active compounds read low
[14] = locus YDR226W, strain ADK1, active compounds read low
[15] = locus YDR477W, strain SNF1, active compounds read low
[16] = locus YER123W, strain YCK3, active compounds read low
[17] = locus YER133W, strain GLC7, active compounds read low
[18] = locus YFL009W, strain cdc4, active compounds read low
[19] = locus YFL029C, strain CAK1, active compounds read low
[20] = locus YFR003C, strain YPI1, active compounds read low
[21] = locus YFR019W, strain FAB1, active compounds read low
[22] = locus YFR028C, strain CDC14, active compounds read low
[23] = locus YGR040W, strain KSS1, active compounds read low
[24] = locus YGR052W, strain FMP48, active compounds read low
[25] = locus YGR092W, strain DBF2, active compounds read low
[26] = locus YHR030C, strain SLT2, active compounds read low
[27] = locus YHR079C, strain IRE1, active compounds read low
[28] = locus YHR082C, strain KSP1, active compounds read low
[29] = locus YHR205W, strain SCH9, active compounds read low
[30] = locus YIL147C, strain SLN1, active compounds read low
[31] = locus YJL095W, strain BCK1, active compounds read low
[32] = locus YJL128C, strain PBS2, active compounds read low
[33] = locus YJL157C, strain FAR1, active compounds read low
[34] = locus YJR016C, strain ILV3, active compounds read low
[35] = locus YJR066W, strain TOR1 (second series), active compounds read low
[36] = locus YJR066W, strain TOR1, active compounds read low
[37] = locus YKL048C, strain ELM1, active compounds read low
[38] = locus YKL067W, strain YNK1, active compounds read low
[39] = locus YKL101W, strain HSL1, active compounds read low
[40] = locus YKL193C, strain SDS22, active compounds read low
[41] = locus YKL203C, strain TOR2, active compounds read low
[42] = locus YLR113W, strain HOG1, active compounds read low
[43] = locus YLR133W, strain CKI1, active compounds read low
[44] = locus YLR403W, strain SFP1, active compounds read low
[45] = locus YML070W, strain DAK1, active compounds read low
[46] = locus YMR001C, strain CDC5, active compounds read low
[47] = locus YMR205C, strain PFK2 (second series), active compounds read low
[48] = locus YMR277W, strain FCP1, active compounds read low
[49] = locus YNL006W, strain LST8, active compounds read low
[50] = locus YNL020C, strain ARK1, active compounds read low
[51] = locus YNL161W, strain CBK1, active compounds read low
[52] = locus YNL183C, strain NPR1, active compounds read low
[53] = locus YNL207W, strain RIO2, active compounds read low
[54] = locus YNL222W, strain SSU72, active compounds read low
[55] = locus YNL307C, strain MCK1 (second series), active compounds read low
[56] = locus YOL078W, strain AVO1, active compounds read low
[57] = locus YOL136C, strain PFK27, active compounds read low
[58] = locus YOR061W, strain CKA2, active compounds read low
[59] = locus YOR119C, strain RIO1, active compounds read low
[60] = locus YOR231W, strain MKK1, active compounds read low
[61] = locus YOR329C, strain SCD5, active compounds read low
[62] = locus YPL031C, strain PHO85, active compounds read low
[63] = locus YPL153C, strain RAD53, active compounds read low
[64] = locus YPL204W, strain HRR25, active compounds read low
[65] = locus YPL209C, strain IPL1, active compounds read low
[66] = locus YPL256C, strain CLN2, active compounds read low
[67] = locus YPR025C, strain CCL1, active compounds read low
[68] = locus YPR106W, strain ISR1, active compounds read low
[69] = locus YPR111W, strain DBF20, active compounds read low
[70] = strain NNK1, active compounds read low
[71] = strain TSCII, active compounds read low

Cc1nc(C(F)(F)F)c(C(=O)O/N=C(/N)c2ccc(Cl)cc2)s1
normalized growth [1]: 0.98 | normalized growth [2]: 0.975 | normalized growth [3]: 0.98 | normalized growth [4]: 0.968 | normalized growth [5]: 0.983 | normalized growth [6]: 0.988 | normalized growth [7]: 0.974 | normalized growth [8]: 0.994 | normalized growth [9]: 0.98 | normalized growth [10]: 0.997 | normalized growth [11]: 0.967 | normalized growth [12]: 0.988 | normalized growth [13]: 1 | normalized growth [14]: 0.991 | normalized growth [15]: 0.942 | normalized growth [16]: 0.92 | normalized growth [17]: 0.942 | normalized growth [18]: 0.974 | normalized growth [19]: 0.983 | normalized growth [20]: 0.982 | normalized growth [21]: 0.938 | normalized growth [22]: 0.98 | normalized growth [23]: 0.941 | normalized growth [24]: 0.952 | normalized growth [25]: 0.933 | normalized growth [26]: 0.999 | normalized growth [27]: 0.83 | normalized growth [28]: 1.14 | normalized growth [29]: 0.921 | normalized growth [30]: 0.978 | normalized growth [31]: 0.818 | normalized growth [32]: 0.978 | normalized growth [33]: 0.952 | normalized growth [34]: 0.984 | normalized growth [35]: 0.926 | normalized growth [36]: 1.06 | normalized growth [37]: 1 | normalized growth [38]: 0.974 | normalized growth [39]: 0.983 | normalized growth [40]: 0.954 | normalized growth [41]: 1.03 | normalized growth [42]: 0.79 (active) | normalized growth [43]: 0.948 | normalized growth [44]: 0.905 | normalized growth [45]: 0.939 | normalized growth [46]: 0.973 | normalized growth [47]: 0.941 | normalized growth [48]: 0.974 | normalized growth [49]: 0.985 | normalized growth [50]: 0.945 | normalized growth [51]: 0.984 | normalized growth [52]: 0.876 | normalized growth [53]: 0.972 | normalized growth [54]: 0.977 | normalized growth [55]: 0.963 | normalized growth [56]: 0.97 | normalized growth [57]: 0.946 | normalized growth [58]: 0.948 | normalized growth [59]: 0.983 | normalized growth [60]: 0.831 | normalized growth [61]: 0.974 | normalized growth [62]: 0.947 | normalized growth [63]: 0.937 | normalized growth [64]: 0.921 | normalized growth [65]: 0.982 | normalized growth [66]: 0.795 (active) | normalized growth [67]: 0.993 | normalized growth [68]: 0.987 | normalized growth [69]: 0.976 | normalized growth [70]: 0.995 | normalized growth [71]: 0.974

CCCC1c2ccsc2CCN1C(=S)Nc1ccc(Cl)cc1Cl (stereo not drawn)
normalized growth [1]: 0.969 | normalized growth [2]: 0.971 | normalized growth [3]: 0.983 | normalized growth [4]: 0.972 | normalized growth [5]: 0.984 | normalized growth [6]: 0.973 | normalized growth [7]: 0.971 | normalized growth [8]: 0.984 | normalized growth [9]: 0.987 | normalized growth [10]: 0.98 | normalized growth [11]: 0.984 | normalized growth [12]: 0.981 | normalized growth [13]: 0.962 | normalized growth [14]: 0.968 | normalized growth [15]: 0.974 | normalized growth [16]: 0.952 | normalized growth [17]: 0.968 | normalized growth [18]: 0.971 | normalized growth [19]: 0.967 | normalized growth [20]: 0.975 | normalized growth [21]: 0.986 | normalized growth [22]: 0.963 | normalized growth [23]: 0.959 | normalized growth [24]: 1 | normalized growth [25]: 0.946 | normalized growth [26]: 0.922 | normalized growth [27]: 0.975 | normalized growth [28]: 0.987 | normalized growth [29]: 0.878 | normalized growth [30]: 0.973 | normalized growth [31]: 0.961 | normalized growth [32]: 0.946 | normalized growth [33]: 0.981 | normalized growth [34]: 0.972 | normalized growth [35]: 0.946 | normalized growth [36]: 0.981 | normalized growth [37]: 0.975 | normalized growth [38]: 0.97 | normalized growth [39]: 0.964 | normalized growth [40]: 0.969 | normalized growth [41]: 1.02 | normalized growth [42]: 0.897 | normalized growth [43]: 0.974 | normalized growth [44]: 0.931 | normalized growth [45]: 0.944 | normalized growth [46]: 0.977 | normalized growth [47]: 0.968 | normalized growth [48]: 0.977 | normalized growth [49]: 0.991 | normalized growth [50]: 0.986 | normalized growth [51]: 0.98 | normalized growth [52]: 0.966 | normalized growth [53]: 0.97 | normalized growth [54]: 0.976 | normalized growth [55]: 0.973 | normalized growth [56]: 0.974 | normalized growth [57]: 0.958 | normalized growth [58]: 0.964 | normalized growth [59]: 1.02 | normalized growth [60]: 0.978 | normalized growth [61]: 0.974 | normalized growth [62]: 0.966 | normalized growth [63]: 0.971 | normalized growth [64]: 0.985 | normalized growth [65]: 0.974 | normalized growth [66]: 0.932 | normalized growth [67]: 0.983 | normalized growth [68]: 0.973 | normalized growth [69]: 0.959 | normalized growth [70]: 0.965 | normalized growth [71]: 0.959

CCC1CCC(C)N(C(=S)Nc2ccc(Br)cc2C)C1 (stereo not drawn)
normalized growth [1]: 0.965 | normalized growth [2]: 0.976 | normalized growth [3]: 0.955 | normalized growth [4]: 0.971 | normalized growth [5]: 0.953 | normalized growth [6]: 0.966 | normalized growth [7]: 0.961 | normalized growth [8]: 0.958 | normalized growth [9]: 0.96 | normalized growth [10]: 0.956 | normalized growth [11]: 0.987 | normalized growth [12]: 0.969 | normalized growth [13]: 0.953 | normalized growth [14]: 0.963 | normalized growth [15]: 0.955 | normalized growth [16]: 0.936 | normalized growth [17]: 0.961 | normalized growth [18]: 0.956 | normalized growth [19]: 0.963 | normalized growth [20]: 0.978 | normalized growth [21]: 0.995 | normalized growth [22]: 0.967 | normalized growth [23]: 0.963 | normalized growth [24]: 1.11 | normalized growth [25]: 0.964 | normalized growth [26]: 0.84 (active) | normalized growth [27]: 0.979 | normalized growth [28]: 1.05 | normalized growth [29]: 0.993 | normalized growth [30]: 0.968 | normalized growth [31]: 0.913 | normalized growth [32]: 0.927 | normalized growth [33]: 0.986 | normalized growth [34]: 0.964 | normalized growth [35]: 1.01 | normalized growth [36]: 0.987 | normalized growth [37]: 0.956 | normalized growth [38]: 1 | normalized growth [39]: 0.95 | normalized growth [40]: 0.951 | normalized growth [41]: 1.05 | normalized growth [42]: 0.924 | normalized growth [43]: 0.98 | normalized growth [44]: 0.992 | normalized growth [45]: 0.958 | normalized growth [46]: 0.961 | normalized growth [47]: 0.973 | normalized growth [48]: 0.962 | normalized growth [49]: 0.966 | normalized growth [50]: 0.974 | normalized growth [51]: 0.948 | normalized growth [52]: 0.967 | normalized growth [53]: 0.957 | normalized growth [54]: 0.963 | normalized growth [55]: 0.948 | normalized growth [56]: 0.959 | normalized growth [57]: 0.964 | normalized growth [58]: 0.948 | normalized growth [59]: 1.08 | normalized growth [60]: 0.957 | normalized growth [61]: 0.968 | normalized growth [62]: 0.968 | normalized growth [63]: 0.955 | normalized growth [64]: 0.969 | normalized growth [65]: 0.967 | normalized growth [66]: 0.906 | normalized growth [67]: 0.959 | normalized growth [68]: 0.978 | normalized growth [69]: 0.979 | normalized growth [70]: 0.962 | normalized growth [71]: 0.95
